What all share (assay): thermal shift delta Tm vs DMSO control; higher = stronger stabilization (binding)
Conditions in all cases: 12.5 µM; protein concentration 2 µM

One test relates to LOC_OS01G01410-cb001. In outline: (§1)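 Thermal shift values come from differential scanning fluorimetry on purified rice kinase domains made in E. coli, with melting temperatures obtained from Boltzmann fits. Samples of 19.5 μl held 2 μM kinase, 100 mM potassium phosphate pH 7.5, 150 mM NaCl, 10% glycerol, 5 × SYPRO Orange and compound in DMSO, and were heated from 25°C to 95°C at 0.05°C/s. Each shift is a triplicate mean relative to the DMSO-only protein sample.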

The next test has as its system LOC_OS01G02750-cb003. An outline of the steps: as §1
Another test has as its system LOC_OS01G10900-cb004. An outline of the steps: as §1
In a further test the test system is LOC_OS01G13800-cb001. An outline of the steps: as §1
The next test has as its system LOC_OS01G14860-cb001. An outline of the steps: as §1
For a further test, the system named is LOC_OS01G21960-cb002. An outline of the steps:
as §1

The next test has as its system LOC_OS01G39600-cb002. In outline: as §1
A further test relates to LOC_OS01G48390-cb002. In outline: as §1
A further test concerns LOC_OS01G51400-cb002. In outline:
as §1

The subject of the next test is T1, LOC_OS01G52050-cb004.
T1 sequence (whole entry): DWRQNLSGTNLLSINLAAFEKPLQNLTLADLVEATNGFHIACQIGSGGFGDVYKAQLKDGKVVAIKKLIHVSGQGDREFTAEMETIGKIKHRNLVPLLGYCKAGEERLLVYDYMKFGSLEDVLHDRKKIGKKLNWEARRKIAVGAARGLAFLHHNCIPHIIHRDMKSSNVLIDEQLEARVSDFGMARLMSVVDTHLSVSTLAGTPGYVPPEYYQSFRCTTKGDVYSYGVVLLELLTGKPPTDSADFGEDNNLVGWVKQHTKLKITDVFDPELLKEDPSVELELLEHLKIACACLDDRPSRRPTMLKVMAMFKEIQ
In outline: as §1

In another test the test system is LOC_OS01G57100-cb003. In outline:
as §1

For the next test, the system named is LOC_OS01G60330-cb001. An outline of the steps: as §1
For a further test, the system named is LOC_OS01G60700-cb002. In outline:
as §1

The test system of the next test is LOC_OS01G63280-cb003. In outline:
as §1

A further test relates to LOC_OS01G67340-cb003. An outline of the steps:
as §1

For the next test, the system named is LOC_OS01G70970-cb002. In outline:
as §1

The subject of another test is LOC_OS02G07810-cb001. An outline of the steps:
as §1

The next test concerns LOC_OS02G08530-cb003. In outline: as §1
For another test, the system named is LOC_OS02G14120-cb001. An outline of the steps: as §1
Another test relates to LOC_OS02G17970-cb001. An outline of the steps:
as §1

The source of these data is the supplement of paper PMC9694430.
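Also: purified Escherichia coli-expressed rice kinase domain construct.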

For the compound `C[C@@H](Oc1cc(-c2cnn(C3CCNCC3)c2)cnc1N)c1c(Cl)ccc(F)c1Cl`, the “thermal shift delta Tm” value in the test on LOC_OS01G01410-cb001 is 2.96 °C; in the test on LOC_OS01G02750-cb003 it was 1.71 °C; in the test with LOC_OS01G10900-cb004, 1.58 °C; in the test on LOC_OS01G13800-cb001, -0.59 °C; in the test with LOC_OS01G14860-cb001, 0.41 °C; with LOC_OS01G21960-cb002, -0.27 °C. Besides, the “thermal shift delta Tm” value worked out at 0.93 °C in the test on LOC_OS01G39600-cb002; 5.62 °C with LOC_OS01G48390-cb002; 0.05 °C with LOC_OS01G51400-cb002; 4.57 °C in the test with LOC_OS01G52050-cb004; 2.74 °C with LOC_OS01G57100-cb003; 1.69 °C in the test on LOC_OS01G60330-cb001. Further, the “thermal shift delta Tm” value is 0.88 °C with LOC_OS01G60700-cb002; 0.44 °C in the test with LOC_OS01G63280-cb003; 1.69 °C in the test on LOC_OS01G67340-cb003; 1.7 °C in the test on LOC_OS01G70970-cb002; 0.08 °C in the test with LOC_OS02G07810-cb001; 0.54 °C in the test with LOC_OS02G08530-cb003. For the same compound, the “thermal shift delta Tm” value came out at 10.6 °C in the test on LOC_OS02G14120-cb001 and 0.54 °C in the test on LOC_OS02G17970-cb001.
`NC(=O)c1cnc2[nH]ccc2c1N[C@@H]1[C@@H]2CC3C[C@H]1C[C@@](O)(C3)C2`: the “thermal shift delta Tm” value with LOC_OS01G01410-cb001 was determined as 3.91 °C; in the test on LOC_OS01G02750-cb003, 3.77 °C; in the test with LOC_OS01G10900-cb004 it was 1 °C; in the test on LOC_OS01G13800-cb001 it was 0.16 °C; in the test with LOC_OS01G14860-cb001, 5.61 °C; with LOC_OS01G21960-cb002, 2.38 °C. Also, the “thermal shift delta Tm” value is 5.22 °C with LOC_OS01G39600-cb002; 4.09 °C in the test on LOC_OS01G48390-cb002; 0.18 °C with LOC_OS01G51400-cb002; 4.66 °C in the test with LOC_OS01G52050-cb004; 0.13 °C with LOC_OS01G57100-cb003; 10.2 °C with LOC_OS01G60330-cb001. Further, the “thermal shift delta Tm” value with LOC_OS01G60700-cb002 turned out to be 1.43 °C; with LOC_OS01G63280-cb003, 3.87 °C; with LOC_OS01G67340-cb003, 3.53 °C; in the test on LOC_OS01G70970-cb002, 6.42 °C; with LOC_OS02G07810-cb001 it was 0.39 °C; with LOC_OS02G08530-cb003 it was 3 °C. In addition, the “thermal shift delta Tm” value in the test with LOC_OS02G14120-cb001 amounted to 6.44 °C; in the test with LOC_OS02G17970-cb001 it was 0.82 °C.
For the compound `CO[C@@H](C(=O)N1Cc2[nH]nc(NC(=O)c3ccc(N4CCN(C)CC4)cc3)c2C1)c1ccccc1`, the “thermal shift delta Tm” value in the test on LOC_OS01G01410-cb001 was 3 °C; in the test with LOC_OS01G02750-cb003 it was 1.69 °C; with LOC_OS01G10900-cb004, 6.13 °C; in the test with LOC_OS01G13800-cb001 it was -0.31 °C; in the test with LOC_OS01G14860-cb001, 0.54 °C; with LOC_OS01G21960-cb002, 0.38 °C. The “thermal shift delta Tm” value with LOC_OS01G39600-cb002 is 1.14 °C; in the test with LOC_OS01G48390-cb002, 3.55 °C; with LOC_OS01G51400-cb002, 0.01 °C; with LOC_OS01G52050-cb004, 0.36 °C; with LOC_OS01G57100-cb003, 0.28 °C; in the test with LOC_OS01G60330-cb001 it was 1.12 °C. Also, the “thermal shift delta Tm” value is 0.4 °C in the test with LOC_OS01G60700-cb002; 0.57 °C with LOC_OS01G63280-cb003; -0.26 °C in the test on LOC_OS01G67340-cb003; 1.38 °C in the test on LOC_OS01G70970-cb002; 0.65 °C in the test with LOC_OS02G07810-cb001; 0.25 °C in the test on LOC_OS02G08530-cb003. Moreover, the “thermal shift delta Tm” value worked out at 9.66 °C in the test with LOC_OS02G14120-cb001 and 0.37 °C with LOC_OS02G17970-cb001.
With `Cc1ccc2nc(NCCN)c3ncc(C)n3c2c1`, the “thermal shift delta Tm” value with LOC_OS01G01410-cb001 was 0.42 °C; in the test on LOC_OS01G02750-cb003, 0.41 °C; in the test on LOC_OS01G10900-cb004, 1.16 °C; in the test on LOC_OS01G13800-cb001 it was 0.4 °C; with LOC_OS01G14860-cb001, 0.19 °C; in the test with LOC_OS01G21960-cb002, 0.57 °C. The “thermal shift delta Tm” value is -0.24 °C with LOC_OS01G39600-cb002; 1.79 °C in the test on LOC_OS01G48390-cb002; 0.09 °C in the test on LOC_OS01G51400-cb002; 0.5 °C with LOC_OS01G52050-cb004; 0.95 °C in the test on LOC_OS01G57100-cb003; 0.28 °C with LOC_OS01G60330-cb001. Moreover, the “thermal shift delta Tm” value is 0.64 °C with LOC_OS01G60700-cb002; 0.27 °C with LOC_OS01G63280-cb003; 0.55 °C in the test with LOC_OS01G67340-cb003; 0.33 °C with LOC_OS01G70970-cb002; 0.4 °C with LOC_OS02G07810-cb001; 0.92 °C in the test with LOC_OS02G08530-cb003. The “thermal shift delta Tm” value came to 0.86 °C with LOC_OS02G14120-cb001 and 0.51 °C in the test with LOC_OS02G17970-cb001.
Regarding `CCn1c2ccccc2c2cc(Nc3ccnc(NCCCN4CCOCC4)n3)ccc21`, the “thermal shift delta Tm” value with LOC_OS01G01410-cb001 is -0.05 °C; in the test with LOC_OS01G02750-cb003 it was -0.06 °C; in the test on LOC_OS01G10900-cb004 it was 0.59 °C; in the test with LOC_OS01G13800-cb001, -0.29 °C; with LOC_OS01G14860-cb001 it was 0.53 °C; with LOC_OS01G21960-cb002, 0.58 °C. The “thermal shift delta Tm” value in the test on LOC_OS01G39600-cb002 is -0.04 °C; in the test with LOC_OS01G48390-cb002, 0.62 °C; in the test with LOC_OS01G51400-cb002 it was 0.13 °C; in the test on LOC_OS01G52050-cb004, 0.07 °C; with LOC_OS01G57100-cb003, 0.92 °C; in the test on LOC_OS01G60330-cb001, 1.04 °C. Moreover, the “thermal shift delta Tm” value is 0.87 °C in the test on LOC_OS01G60700-cb002; 0.29 °C in the test on LOC_OS01G63280-cb003; 0.51 °C with LOC_OS01G67340-cb003; 0.28 °C in the test with LOC_OS01G70970-cb002; 0.54 °C in the test with LOC_OS02G07810-cb001; 1.04 °C with LOC_OS02G08530-cb003. The results for the “thermal shift delta Tm” value in the test with LOC_OS02G14120-cb001 and in the test with LOC_OS02G17970-cb001 were -0.17 °C and 0.22 °C, respectively.
For `Nc1nc2cc(-c3ccc4ncc(C(=O)N5CCOCC5)n4c3)ccc2o1` [Serabelisib (INK-1117,MLN-1117,TAK-117)], the “thermal shift delta Tm” value was 0.8 °C with LOC_OS01G01410-cb001; 1.57 °C in the test on LOC_OS01G02750-cb003; 2.36 °C with LOC_OS01G10900-cb004; 0.43 °C with LOC_OS01G13800-cb001; 1.16 °C with LOC_OS01G14860-cb001; 0.81 °C in the test on LOC_OS01G21960-cb002. In addition, the “thermal shift delta Tm” value with LOC_OS01G39600-cb002 amounted to 0.1 °C; with LOC_OS01G48390-cb002 it was 0.39 °C; in the test with LOC_OS01G51400-cb002, 0.34 °C; in the test on LOC_OS01G52050-cb004, 3.87 °C; in the test on LOC_OS01G57100-cb003, 1.55 °C; in the test with LOC_OS01G60330-cb001, 0.93 °C. For the same compound, the “thermal shift delta Tm” value turned out to be 0.36 °C in the test with LOC_OS01G60700-cb002; 0.07 °C with LOC_OS01G63280-cb003; 1.26 °C in the test on LOC_OS01G67340-cb003; 1.33 °C in the test with LOC_OS01G70970-cb002; 0.05 °C in the test on LOC_OS02G07810-cb001; 1.17 °C with LOC_OS02G08530-cb003. Besides, the figures for the “thermal shift delta Tm” value with LOC_OS02G14120-cb001 and in the test with LOC_OS02G17970-cb001 were 2.02 °C and 0.23 °C, respectively.
